# Source: PubChem BioAssay AID1942 (Johns Hopkins Ion Channel Center, 2009)
# Out of some 2,400 compounds screened, about 580 (24%) were called active. Not all results are given here. Unmarked numbers belong to inactive results.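 The calls were made as follows: active = activity change at or above the mean plus 3 SD of buffer wells without dofetilide, per plate; inactive = the rest.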
# Target: Potassium voltage-gated channel subfamily KQT member 2 (Rattus norvegicus) (UniProt O88943)
# Assay: rat KCNQ2 channel activation by compounds alone, confirmation, counter-screen for hERG block protector project, cell-based, CHO, FluxOR thallium flux (AID 1942);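 also: normalized value minus buffer-control mean plus three SD of buffer wells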
# Conditions: CHO-KCNQ2 cells, FluxOR thallium flux fluorescence; at 10 µM; active compounds read high
# Chain of Potassium voltage-gated channel subfamily KQT member 2 (Rattus norvegicus) (O88943 whole entry, looked up): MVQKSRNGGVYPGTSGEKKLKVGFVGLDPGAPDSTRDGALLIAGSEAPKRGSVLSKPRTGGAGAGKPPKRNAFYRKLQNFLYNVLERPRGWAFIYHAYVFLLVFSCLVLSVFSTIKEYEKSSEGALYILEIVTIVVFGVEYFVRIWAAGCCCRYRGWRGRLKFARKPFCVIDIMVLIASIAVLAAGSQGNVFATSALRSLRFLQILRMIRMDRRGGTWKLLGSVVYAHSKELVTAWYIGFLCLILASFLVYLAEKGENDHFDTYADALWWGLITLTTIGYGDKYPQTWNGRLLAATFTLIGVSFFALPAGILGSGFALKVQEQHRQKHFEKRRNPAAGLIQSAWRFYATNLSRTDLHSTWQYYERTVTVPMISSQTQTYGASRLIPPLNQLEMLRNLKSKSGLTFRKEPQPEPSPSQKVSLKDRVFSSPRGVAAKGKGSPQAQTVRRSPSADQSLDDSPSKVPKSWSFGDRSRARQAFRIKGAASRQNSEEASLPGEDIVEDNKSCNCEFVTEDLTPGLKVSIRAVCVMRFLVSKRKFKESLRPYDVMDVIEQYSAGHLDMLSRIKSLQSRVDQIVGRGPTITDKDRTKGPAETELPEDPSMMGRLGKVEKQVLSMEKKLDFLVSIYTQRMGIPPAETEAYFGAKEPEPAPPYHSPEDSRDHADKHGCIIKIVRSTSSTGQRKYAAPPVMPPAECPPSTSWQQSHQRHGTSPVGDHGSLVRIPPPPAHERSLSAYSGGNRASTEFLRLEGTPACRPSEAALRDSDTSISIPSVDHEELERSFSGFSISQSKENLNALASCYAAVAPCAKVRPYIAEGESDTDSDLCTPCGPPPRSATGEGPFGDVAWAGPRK
row,Structure (SMILES),"activity change, less the hit threshold"
1,CCOc1ccc(NC(=O)CS(=O)CC(=O)NC2CCCc3ccccc32)cc1 (stereo unspecified),-13.6%
2,O=C(Cn1nc(-c2ccccc2)c2ccccc2c1=O)Nc1ccc(O)cc1,-25.7%
3,COc1ccc(/C=C2\SC(=N)N(c3nccs3)C2=O)cc1OC,-16.2%
4,Cc1cc(C)n(-c2nc(NCCCN(C)C)c3c4c(sc3n2)CCCC4)n1,-15.9%
5,CCC1(c2ccc(Cl)cc2)NC(=S)N(c2ccc(C)c(C)c2)N1 (stereo unspecified),101% (active)
6,CC(C)CNC(=S)NC(=O)c1ccc(Cl)cc1,-3.9%
7,Clc1ccc(Nc2ccc(Cl)nn2)cc1,7.4% (active)
8,Cc1ccc2nc(-c3ccncc3)cc(C(=O)Nc3ccc4c(c3)OCCO4)c2c1,-19.5%
9,Cc1cccc(NC(=O)CCNC(=O)c2ccco2)c1C,-12.3%
10,O=C(NN=C1c2ccccc2-c2ccccc21)c1ccccc1,0%
11,Cc1ccc(C(=O)NC(=S)N2CCN(c3cc(C)ccc3C)CC2)cc1,-8.7%
12,O=C(NC(=S)NCCc1ccc(Cl)cc1)c1ccco1,-7.7%
13,COc1ccc(-c2oc3ccccc3c(=O)c2OC(C)=O)cc1,7.3% (active)
14,O=c1c2cc(Br)ccc2nc(-c2ccc([N+](=O)[O-])cc2)n1O,43.1% (active)
15,Cc1cc(C)c2nc(NC(=O)C3CCCO3)sc2c1 (stereo unspecified),-17%
16,Cc1c(C(=O)NN2CCN(C)CC2)cccc1[N+](=O)[O-],-11.1%
17,O=C(NC(=S)NNC(=O)[C@H]1C[C@@H]1c1ccccc1)c1cccc(F)c1,-30.9%
18,CCN(C(=S)NC(=O)c1ccccc1Br)C1CCCCC1,62.1% (active)
19,O=C(NC(=S)Nc1cccnc1)c1cc2ccccc2o1,10.1% (active)
20,Cc1ccc(S(=O)(=O)N(C)C)cc1NC(=S)NC(C)CCCC(C)C (stereo unspecified),-25.5%
21,CC(C)CCn1c(SCC(=O)NC2CC2)nc2cc(Cl)ccc2c1=O,-8.5%
22,CN(C1=C(NC(=O)c2ccccc2)C(=O)c2ccccc2C1=O)C1CCS(=O)(=O)C1 (stereo unspecified),-3.2%
23,O=C(Nc1ccc(Cl)cc1Cl)c1n[nH]c(Cn2cncn2)n1,-6%
24,COCCCNC(=O)CCc1nnc(Cc2ccc(-c3ccccc3)cc2)o1,-5.1%

row,Structure (SMILES),"activity change, less the hit threshold"
1,Cc1ccc(F)cc1CNC(=O)C1CCC(=O)N(C2CC2)C1 (stereo unspecified),-13.7%
2,O=C(C1CCN(S(=O)(=O)c2cc(Cl)ccc2Cl)CC1)N1CCOCC1,-26%
3,Cc1ccc(OCC(=O)Nn2cnc3ccccc32)cc1,-12.3%
4,O=C1c2ccccc2C(=O)N1c1cccnc1,-14.6%
5,CCOc1ccc(C(=O)NC(=S)N(Cc2ccccc2)Cc2ccccc2)cc1,-5.6%
6,CCOC(=O)C(=CNc1cc(C)ccc1[N+](=O)[O-])C(=O)OCC,-8.6%
7,FC(F)c1nnc2c(Cl)cc(C(F)(F)F)cn12,-8%
8,COc1ccccc1-n1c(CCC(=O)O)ccc1-c1ccccc1,-13.3%
9,S=c1[nH]nc(-c2ccc(Cl)cc2)n1Cc1ccccc1,-30.3%
10,CCOc1ccc(-n2cnc3sc(C)c(C)c3c2=O)cc1,-26.5%
11,COc1ccc(-c2nc(=S)c3c([nH]2)Oc2ccc(C)cc2C3)cc1O,-18.3%
12,Cc1cc2nccc(-c3ccc(Cl)cc3Cl)n2n1,-9.7%
13,CCN(CC(=O)Nc1c(F)cccc1F)C(=O)c1ccc(Cl)c(S(=O)(=O)N2CCCCC2)c1,-23.2%
14,CCC1(C(=O)O)NC(c2cc(OC)ccc2O)C2C(=O)N(Cc3ccccc3)C(=O)C21 (stereo unspecified),-9.2%
15,O=C(C[n+]1ccccc1)N/N=C/c1ccc(Cl)c(Cl)c1,-28.9%
16,COc1cccc(N2CC(C(=O)Nc3nnc(SCC(=O)NCC4CCCO4)s3)CC2=O)c1 (stereo unspecified),-12.6%
17,CC(C)(C)C1(O)CC(C(F)(F)F)=NN1C(=O)Cc1ccc([N+](=O)[O-])cc1 (stereo unspecified),-20.8%
18,CN(C(=O)CCc1ccccc1)c1nnc(-c2ccncc2)s1,-20.2%
19,CCNC(=O)NC1c2ccccc2CSc2ccccc21 (stereo unspecified),-20.6%
20,O=C(O)Cc1ccc(NC(=O)C2CC=CCC2C(=O)O)cc1 (stereo unspecified),-17.7%
21,CCOC(=O)Cc1csc(NC(=S)NC(=O)c2ccccc2Br)n1,9.2% (active)
22,COc1ccccc1Cn1c(=S)[nH]c2ccc(Br)cc2c1=O,-7.4%
23,O=C1c2nc3cc(-c4ccco4)[nH]n3c(=O)c2CN1Cc1ccccc1,-13.6%
24,O=C(NC(=S)N1CCN(c2ccc(F)cc2)CC1)c1cccs1,25.4% (active)

row,Structure (SMILES),"activity change, less the hit threshold"
1,COc1ccc(S(=O)(=O)N2CCN(C(=O)CNC(=O)c3ccc4c(c3)OCO4)CC2)cc1,-12.9%
2,O=C(NC(=S)Nc1cccc(Cl)c1N1CCOCC1)c1cccs1,-17%
3,Cc1ccc(C(=O)NNC(=S)NC(=O)c2ccc(Cl)cc2)cc1,-28.7%
4,Cc1ccccc1NC(=O)CN1C(=O)S/C(=C\c2ccc(-c3cc(C(=O)O)ccc3C)o2)C1=O,-10.8%
5,CSc1ccccc1C(=O)NCc1ccc(C)cc1,-15.6%
6,Cc1cccc(C(=O)CC(=O)c2cc(Cl)ccc2O)c1,-14.2%
7,CCC(=O)Nc1nnc(-c2ccccn2)o1,-22.5%
8,COc1ccccc1CNC(=O)CCCC(=O)n1ncc2cc(C)ccc21,-14.9%
9,COc1cc(OC)cc(-c2nc3ccccc3c(=O)n2OC(=O)c2ccc(Br)cc2)c1,-12.9%
10,COc1cc(/C=C2/OC(=O)c3cc([N+](=O)[O-])ccc32)cc(OC)c1OC,-15.4%
11,Cc1ccc2c(Cl)cc(Cl)c(OCC(=O)NC3CCS(=O)(=O)C3)c2n1 (stereo unspecified),-23.4%
12,COC(=O)c1ccc(CSc2ncnc3sc(C)c(C)c23)o1,-6.5%
13,CCOC(=O)c1sc2nc(N3CCOCC3)c3c(c2c1N)CCN(Cc1ccccc1)C3,0.1% (active)
14,COc1ccc(OCC(=O)Nc2c3c(nn2-c2ccc(OC)cc2)CS(=O)(=O)C3)cc1,-16.4%
15,S=C(NCCc1ccccc1)N/N=C/c1c(Cl)cccc1Cl,-18.4%
16,CCOC(=O)c1c(-c2ccc(C)o2)csc1NC(=S)NC(=O)N(C)C,24.3% (active)
17,CCOC(=O)C1=NN(C(=O)c2ccc(C)cc2)C(O)(c2ccc(Cl)cc2)C1 (stereo unspecified),88.1% (active)
18,COc1ccccc1N=Nc1ccc(O)c2ncccc12,15.6% (active)
19,Cc1ccc(Cl)cc1NC(=S)N/N=C/c1cccc2ccccc12,-24.4%
20,C=CCc1cc(Cl)ccc1OCCOCCN(C)C,-18.7%
21,COc1cccc2sc(Nc3nnc(-c4ccccc4Cl)o3)nc12,9.4% (active)
22,CCN(CC)CCCN1C(=O)c2oc3ccccc3c(=O)c2C1c1cccs1 (stereo unspecified),12.9% (active)
23,CC(C)(C)Cc1nnc(NC(=O)c2ccco2)s1,-19.2%
24,Cc1ccc2c(c1)C1CN(C)CCC1N2C(=S)NC(=O)c1ccc(Br)cc1 (stereo unspecified),-7%

row,Structure (SMILES),"activity change, less the hit threshold"
1,O=C(Nc1cccc2[nH]ncc12)c1ccc(F)cc1,-24.7%
2,COc1cc(C2NC(=O)NC(O)(C(F)(F)F)C2C(C)=O)cc(OC)c1OC (stereo unspecified),-20.3%
3,CCCn1c(O)c(N=NC(=O)c2ccco2)c2ccccc21,86.7% (active)
4,O=C(NC(=S)Nc1ccccc1F)c1ccc(Br)o1,59.7% (active)
5,CCC(=O)N1CCCc2ccccc21,-20.5%
6,COc1ccc(C2N=C(c3ccccc3)C(C)(C)N2O)cc1 (stereo unspecified),-18.6%
7,CC(C)(C)c1ccc(Cn2nc(CC(=O)O)c3ccccc3c2=O)cc1,-4.4%
8,C=CCn1c(SCC(N)=O)nc2scc(-c3ccc(C)o3)c2c1=O,1.7% (active)
9,COc1ccccc1C(=O)Nc1ccc(C(=O)N2CCCC2)cc1,-7.2%
10,CCC(NS(=O)(=O)c1ccc(OC)cc1)C(=O)O (stereo unspecified),-16.1%
11,Cc1ccc2[nH]c3c(c2c1)CNCC3,-13.7%
12,Cn1cc(/C=C2\SC(=O)NC2=S)c2ccccc21,-17.7%
13,CCOC(=O)c1ccc(NC(=O)Cn2nnc(-c3ccccc3)n2)cc1,-26.4%
14,Nc1cc(=O)[nH]c(SCC(=O)N2CCCCC2)n1,-21.9%
15,CC1CCc2c(sc3[nH]c(=S)n(C)c(=O)c23)C1 (stereo unspecified),72.5% (active)
16,CN(Cc1ccccc1)C(=O)CCc1ccccc1,-22.5%
17,O=C(Nc1ccccc1)N1CCSc2cc(Cl)ccc21,-9.1%
18,Cn1cc(CCC(=O)N2CCCC(Nc3ccc(F)cc3)C2)cn1 (stereo unspecified),-23.8%
19,Cc1ccc(C)c(NC(=S)NNC(=O)c2csc3c2CCC(C)C3)c1 (stereo unspecified),14.5% (active)
20,COc1cccc(CN(C)CC2CCCN(CCc3ccc(Cl)cc3)C2)c1OC (stereo unspecified),-26.8%
21,c1ccc(SSc2ccccn2)nc1,-14%
22,S=c1[nH]c(-c2ccccc2)cs1,61.9% (active)
23,Cc1ccc(OCCC(=O)OC(C)C(=O)Nc2ccc(Cl)cn2)cc1 (stereo unspecified),-8.9%
24,O=C(NNC(=S)NC(=O)c1sc2ccccc2c1Cl)c1ccc(Cl)cc1,11.1% (active)
